In PubChem BioAssay AID1159580 (chemical genetic matrix, 2015):
Values joined by “and” are separate entries in the source; they are usually repeats but may differ in a detail not shown here. Equal entries are not always repeated. Hit rate of the full screen: of about 5,500 compounds, about 2,000 (36%) were called active. Roughly 18% stayed inconclusive and do not appear here. Rule as the data show it: active = normalized growth mostly below about 0.91 (no sharp cut-off); inconclusive = no clear call, values can overlap the other calls; inactive = mostly above about 0.92. Some of the results follow.

Experiment: chemical genetic growth profiling, strain panel (AID 1159580);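 also: tested at 20 µM; growth read once vehicle control cultures reached saturation at 30 °C; 1 = growth at the plate median or of vehicle wells; lower values mean less growth of the strain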
Settings: S. cerevisiae deletion strains, growth OD

Measured: normalized growth

CC1(C)OC(=O)NC1=O
inactive: locus YAL021C, strain ccr4, active compounds read low 0.996 | locus YAL026C, strain drs2, active compounds read low 0.976 | locus YAL030W, strain snc1, active compounds read low 1.01 | locus YBL061C, strain skt5, active compounds read low 1.02 | locus YBR009C, strain hhf1, active compounds read low 1 | locus YBR021W, strain FUR4, active compounds read low 0.996 | locus YBR023C, strain chs3, active compounds read low 1.01 | locus YBR171W, strain sec66, active compounds read low 1.01 | locus YBR229C, strain ROT2, active compounds read low 0.984 | locus YBR231C, strain swc5, active compounds read low 1.04 | locus YBR279W, strain paf1, active compounds read low 1.01 | locus YCL011C, strain gbp2, active compounds read low 1 | locus YCL016C, strain dcc1, active compounds read low 1 | locus YCL029C, strain bik1, active compounds read low 0.969 | locus YCL069W, strain vba3, active compounds read low 1 | locus YCR088W, strain abp1, active compounds read low 0.994 | locus YDL005C, strain med2, active compounds read low 0.997 | locus YDL035C, strain GPR1, active compounds read low 1.04 | locus YDL040C, strain nat1, active compounds read low 1.01 | locus YDL074C, strain BRE1, active compounds read low 0.986 | locus YDL101C, strain DUN1, active compounds read low 0.981 | locus YDL134C, strain PPH21, active compounds read low 1.02 | locus YDL185W, strain tfp1, active compounds read low 0.979 | locus YDL192W, strain arf1, active compounds read low 0.985 | locus YDR001C, strain nth1, active compounds read low 0.992 | locus YDR069C, strain doa4, active compounds read low 1.03 | locus YDR101C, strain arx1, active compounds read low 1 | locus YDR137W, strain rgp1, active compounds read low 1 | locus YDR159W, strain sac3, active compounds read low 0.983 | locus YDR162C, strain NBP2, active compounds read low 1.01 | locus YDR195W, strain ref2 1.01 | locus YDR297W, strain sur2, active compounds read low 1.02 | locus YDR318W, strain mcm21, active compounds read low 0.98 | locus YDR334W, strain swr1, active compounds read low 0.993 | locus YDR335W, strain msn5, active compounds read low 1.02 | locus YDR388W, active compounds read low 0.98 | locus YDR392W, strain spt3, active compounds read low 0.944 | locus YDR502C, strain sam2, active compounds read low 0.994 | locus YEL003W, strain gim4, active compounds read low 1 | locus YEL037C, strain rad23, active compounds read low 0.992 | locus YEL061C, strain CIN8 (second series), active compounds read low 0.991 | locus YEL061C, strain CIN8, active compounds read low 0.991 | locus YER015W, strain faa2, active compounds read low 1.01 | locus YER016W, strain bim1, active compounds read low 1.01 | locus YER110C, active compounds read low 0.965 | locus YER111C, strain swi4, active compounds read low 0.993 | locus YER155C, strain BEM2 (second series), active compounds read low 0.972 | locus YER155C, strain BEM2, active compounds read low 0.994 | locus YER167W, strain BCK2, active compounds read low 0.997 | locus YFR010W, strain ubp6, active compounds read low 1.03 | locus YGL078C, strain dbp3, active compounds read low 0.975 | locus YGL086W, strain mad1, active compounds read low 1 | locus YGL167C, strain pmr1, active compounds read low 1.01 | locus YGL173C, strain kem1, active compounds read low 1.04 | locus YGL227W, strain vid30, active compounds read low 0.968 | locus YGL240W, strain doc1, active compounds read low 1.02 | locus YGL248W, strain PDE1, active compounds read low 0.985 | locus YGL253W, strain hxk2, active compounds read low 1.01 | locus YGR078C, strain PAC10, active compounds read low 0.992 | locus YGR135W, strain pre9, active compounds read low 0.958 | locus YGR252W, strain gcn5, active compounds read low 0.969 | locus YHR013C, strain ard1, active compounds read low 1.01 | locus YHR027C, strain rpn1, active compounds read low 1.01 | locus YHR030C, strain SLT2, active compounds read low 0.994 and 1.03 | locus YHR079C, strain IRE1 (second series), active compounds read low 0.983 | locus YHR079C, strain IRE1, active compounds read low 1.02 | locus YHR094C, strain hxt1, active compounds read low 0.972 | locus YHR129C, strain ARP1, active compounds read low 0.998 | locus YHR142W, strain chs7, active compounds read low 1 | locus YHR200W, strain rpn10, active compounds read low 0.981 | locus YIL066C, strain RNR3, active compounds read low 0.993 | locus YIL073C, strain SPO22, active compounds read low 0.952 | locus YIL125W, strain kgd1, active compounds read low 0.988 | locus YIR030C, strain dcg1, active compounds read low 0.972 | locus YJL092W, strain hpr5, active compounds read low 0.989 | locus YJL095W, strain BCK1 (second series), active compounds read low 1.01 | locus YJL095W, strain BCK1, active compounds read low 0.981 and 0.994 | locus YJL115W, strain asf1, active compounds read low 0.992 | locus YJL129C, strain trk1, active compounds read low 0.94 | locus YJL134W, strain LCB3, active compounds read low 0.992 | locus YJL154C, strain vps35, active compounds read low 0.995 | locus YJL164C, strain tpk1, active compounds read low 0.994 | locus YJL166W, strain qcr8, active compounds read low 1.03 | locus YJL168C, strain set2, active compounds read low 0.974 | locus YJL187C, strain SWE1 (second series), active compounds read low 0.98 | locus YJL187C, strain SWE1, active compounds read low 1.02 | locus YJR043C, strain POL32, active compounds read low 1.03 | locus YJR066W, strain TOR1, active compounds read low 0.957
